Common to all, as to assay: pooled miR-30 sensor sort-seq; sequence = guide strand
Conditions in all cases: shRNA

Assay [1] has as its target STAT5B.
Assay [2] addresses STK24.
Assay [3] has as its target STK11.
Assay [4] concerns the target STARD3.
In assay [5] the target is STK32B.
For assay [6], the target named is STUB1.
The target in assay [7] is STRBP.
Assay [8] has as its target STX12.
The target of assay [9] is STRADB.
Assay [10] addresses SULT1A2.
Assay [11] concerns the target SYT2.
Assay [12] deals with TAS1R2.
In assay [13] the target is TC2N.
In assay [14] the target is TCTN3.
In assay [15] the target is TEAD3.
The target in assay [16] is TGFB1I1.
Assay [17] addresses TMEFF2.
Assay [18] addresses TMEM140.
Assay [19] has as its target TMEM156.
Assay [20] addresses TMEM147.
Also: reference of the scale not given here.

Take TTTAACACTTCCATCACACCGT: the sensor-assay potency score (higher = more potent) in [1] is 0.122.
For TGGACTGTCACACTGACTCAGC, the sensor-assay potency score (higher = more potent) in assay [2] is -1.39.
In the case of TTTAGCAGTAGCAGACTCGCAG, in assay [1], the sensor-assay potency score (higher = more potent) was 0.175.
The same measure, in the same setting: with TTGTTCAAGATCTCGCCACTGT the figure was 0.132.
Take TATACAAATCTGTACACCCATC: the sensor-assay potency score (higher = more potent) in assay [2] was -1.31.
The same measure, in the same setting: with TTTCATCTTATTTCTGTCCAAG the figure was -0.728.
For TCAGCTGACAGAAGTACCCGTG, in assay [3], the sensor-assay potency score (higher = more potent) was 0.17.
As to TAGGACTTTGAAGTCAAGGAAC, the sensor-assay potency score (higher = more potent) in [4] is -1.37.
TTGACTTGAAAAACCAGCTCAT displayed a sensor-assay potency score (higher = more potent) in assay [1] of 0.235.
The sequence TAATTGTAGATAAACACTGAGA yielded a sensor-assay potency score (higher = more potent) in assay [2] of -0.826.
As for TTCACTACCGTCGCTATGTTGA, the sensor-assay potency score (higher = more potent) in assay [5] is -0.4.
Consider TTCGCAACTTCTTCTTCTTGAG, for which the sensor-assay potency score (higher = more potent) in [3] is -0.46.
For TAATATAGTAGCGATCTGGGTT, the sensor-assay potency score (higher = more potent) in [2] is 0.44.
Same read-out and setting: with TTCTAATAGATCTAGTGCGGAG the figure was -0.878.
The sequence TTTTTGTGCCGTAACCTCCTCA yielded a sensor-assay potency score (higher = more potent) in assay [3] of 0.218.
The same measure, in the same setting: with TTTCTGCTTCTCTTCGTTGTAT the figure was 0.0401.
Still for that read-out and setting: next, TATAACACATCCACCAGCTGGA: 0.528.
On to TTGTGCTTCAATAACTCCTTAG, for which the sensor-assay potency score (higher = more potent) in [2] was -0.488.
Still for that read-out and setting: next, TCTCGGATTGTGAAGATCCAGT: -1.01.
In assay [3], ATCAGCTGACAGAAGTACCCGT had a sensor-assay potency score (higher = more potent) of -0.0103.
In turn, TTGCCACACAGGTAGTCGGGGA yielded a sensor-assay potency score (higher = more potent) in assay [6] of -0.252.
Regarding TAAAACTTAAACTTTGAACTGC, in assay [7], the sensor-assay potency score (higher = more potent) came out at 0.571.
TTGAGTCCTGCTTAGTTCCTAG returned a sensor-assay potency score (higher = more potent) in assay [8] of -0.155.
Same read-out and setting: next, TTTTCTGATAGTAAGCAGCTCG: 0.207.
With TTTGACTGTATTTAACAGGGTC, the sensor-assay potency score (higher = more potent) in [7] was determined as 0.301.
The sequence TTCAGGTAGCACAAGGCCCGGT registered a sensor-assay potency score (higher = more potent) in assay [6] of -0.567.
As to TTCTTCATTGCAGTTTTCCAGA, in assay [9], the sensor-assay potency score (higher = more potent) was -0.72.
Turning to TACTGTGTGAGTTCCACTGGAG, the sensor-assay potency score (higher = more potent) in [9] was found to be 0.0726.
Consider TAACAGAACCATTCTCTTGGGT, for which, in assay [7], the sensor-assay potency score (higher = more potent) is 0.367.
On the same count and under the same terms, next, TTACACATGATTTTAATCCATT: -0.986.
On the same count and under the same terms, with TTGAGTTTGAAGACACTGTTTC the figure was -0.227.
Turning to TAACTGTTGCAGATTTTCCTGT, the sensor-assay potency score (higher = more potent) in assay [8] came to 0.412.
Consider TAATCGGTCACTATTTACTGTG, for which, in assay [9], the sensor-assay potency score (higher = more potent) is -0.781.
Consider TTTCGTTTCATCTTCTTGTTGG, for which the sensor-assay potency score (higher = more potent) in assay [7] was 0.788.
On to ATAGCTCTCCATCTCCAGCTGG, for which the sensor-assay potency score (higher = more potent) in [6] is -0.665.
Still for that read-out and setting: next, TTCCAGCGCTTCTTCTTCGCGA: -0.702.
As for TTGTCTAAAACTATGCATGGAG, the sensor-assay potency score (higher = more potent) in [8] was -0.297.
With TTGCGGTCGTAGGTGATGCCAC, the sensor-assay potency score (higher = more potent) in [6] is -0.555.
In [9], TACTCCTGTGAATACAGCCATT returned a sensor-assay potency score (higher = more potent) of -1.43.
Sequence TTTTTGTCTAAAACTATGCATG displayed a sensor-assay potency score (higher = more potent) in assay [8] of -0.984.
On the same count and under the same terms, with TCTGATAGTAAGCAGCTCGCTG the figure was -0.759.
As to TTTGAGACTCTATACATCCTTC, the sensor-assay potency score (higher = more potent) in assay [7] was -0.328.
Same read-out and setting: next, TTACTATCCAGAATTTTCCTTA: 0.368.
Same read-out and setting: with TTCTTCTCCAATTCGTCCCTAA the figure was 0.053.
As for TTTAATAAGTTCCAAATCCTGC, the sensor-assay potency score (higher = more potent) in [8] was -0.773.
The sequence TTCCTCTTCTCATCCACCTGAG displayed a sensor-assay potency score (higher = more potent) in assay [6] of -0.167.
In [7], TTGATATTTCTCTTCTGTGAGT had a sensor-assay potency score (higher = more potent) of -0.566.
In [9], ATCTTGTTGCAAACAGAGCTGT gave a sensor-assay potency score (higher = more potent) of -0.583.
On the same count and under the same terms, next, TTGATGGCTTGTTATAAGCAGG: -1.06.
In assay [8], AAATATCTGATTGACATCCAAA gave a sensor-assay potency score (higher = more potent) of -1.28.
In turn, TTGCAAACAGAGCTGTACCAAG returned a sensor-assay potency score (higher = more potent) in assay [9] of -0.672.
In [6], TTGAGCTCCTGCGCGCTCGGGC returned a sensor-assay potency score (higher = more potent) of -0.67.
Still for that read-out and setting: next, TTCGCGATTCGAAGAGCGCTGG: -0.358.
As for TAGCTTGCTTGAGTCCTGCTTA, in assay [8], the sensor-assay potency score (higher = more potent) was -0.146.
In turn, TAATACACGGCCACCAGCGGGT yielded a sensor-assay potency score (higher = more potent) in [6] of -0.893.
Same read-out and setting: with TTATTACACAGATAGTGGCGGC the figure was 0.272.
In assay [9], TAGATTAGTAATTCTGATGTTT displayed a sensor-assay potency score (higher = more potent) of 0.0372.
With TTGTGGAGTGTTGTAACTGTTG, in assay [8], the sensor-assay potency score (higher = more potent) is -1.19.
The sequence TGCTCCTCGATGTCCTTGCGGT returned a sensor-assay potency score (higher = more potent) in assay [6] of -0.704.
Consider TAGCTCTCCATCTCCAGCTGGC, for which, in [6], the sensor-assay potency score (higher = more potent) is -0.433.
In [8], TACCCTTCTCTGCACAGCCTGG yielded a sensor-assay potency score (higher = more potent) of -1.07.
TTTTCCTGTAGCTTGCTTGAGT gave a sensor-assay potency score (higher = more potent) in assay [8] of 0.00107.
In assay [10], TGTGTTTTTCAGAGTCTCCATC yielded a sensor-assay potency score (higher = more potent) of -0.796.
The sequence TGGGACTTTGAACTCAAGGAAG yielded a sensor-assay potency score (higher = more potent) in [10] of -1.59.
As to TCTCATTGAATAACTTCTCCTT, the sensor-assay potency score (higher = more potent) in [11] was -0.0548.
In the case of TTGTCTCGCAGCTCATCGCTGA, the sensor-assay potency score (higher = more potent) in assay [12] was -0.453.
As for TTTCTTCTTACAGAGCTTCGAC, the sensor-assay potency score (higher = more potent) in assay [13] is -0.277.
As for TTACTCTCTAGGAAACCTGCAG, in assay [14], the sensor-assay potency score (higher = more potent) was 0.205.
In the case of TTAGAATCCATGAAAACTCTTG, the sensor-assay potency score (higher = more potent) in assay [14] is 0.212.
In the case of TTCTCTACCACCTGTTTGCCAA, the sensor-assay potency score (higher = more potent) in [15] was -0.68.
Take TTGTTCTGCAGGACACTGGCAG: in assay [15], the sensor-assay potency score (higher = more potent) was -0.245.
TCTTTTCTTATCTTCAGACTGG: the sensor-assay potency score (higher = more potent) in assay [16] was -0.149.
For the sequence TTCCTGAAGCAACCGATCTAGC, in assay [16], the sensor-assay potency score (higher = more potent) was -0.825.
Consider TTGTGTTATCTTGACATCGACC, for which the sensor-assay potency score (higher = more potent) in assay [17] was -0.895.
With TGACACTGTAGGGTGCTGGTGT, the sensor-assay potency score (higher = more potent) in assay [18] amounted to 0.184.
On the same count and under the same terms, next, ATGCTCATGAACAGCAGCTGGT: -1.09; TATAGAAGCCGATTCTCAGGTT: 0.501.
Regarding AATGTGTATACAATCATTCGGG, the sensor-assay potency score (higher = more potent) in [19] was -0.0136.
As to TAATGGACCAGACTGATGTTGG, in [20], the sensor-assay potency score (higher = more potent) was -0.822.
On the same count and under the same terms, next, TATCAGGTCTGCCACATCCACG: -1.57.
With TTGTACTCGGACAGGCCGCTGC, the sensor-assay potency score (higher = more potent) in assay [20] was -1.
For TCTCTCATCACTGTTGCACTGG, the sensor-assay potency score (higher = more potent) in [18] was 0.0267.
Still for that read-out and setting: next, TGTACTAAGAAGTCACAGGTGC: 0.194.
Turning to TTTGTCTCTATGACTCTGCCAC, in assay [19], the sensor-assay potency score (higher = more potent) is -0.207.

For the origin of these results see the OligoGym collection.
